Measured values from PubChem BioAssay (NCI).
The panel holds about 83,000 compounds, 20% with a hit somewhere; the sample as a whole holds those more often.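 Method: cells in 96-well plates; compound added at one concentration; 48 h incubation; percent growth measured; values under 10 scored active.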 The source made the active and inactive calls.

Tests used:
Experiment in all cases: NCI-60 one-dose screen, 48 h (100 = growth as untreated, 0 = no growth, -100 = all killed)
Details in all cases: 10 µM unless noted
SK-MEL-2 melanoma = test system: SK-MEL-2 melanoma
EKVX NSCLC = test system: EKVX NSCLC
SN12C renal = test system: SN12C renal
UO-31 renal = test system: UO-31 renal
ACHN renal = test system: ACHN renal
CAKI-1 renal = test system: CAKI-1 renal
A498 renal = test system: A498 renal
CCRF-CEM leukemia = test system: CCRF-CEM leukemia
MOLT-4 leukemia = test system: MOLT-4 leukemia
SR leukemia = test system: SR leukemia
RPMI-8226 leukemia = test system: RPMI-8226 leukemia
OVCAR-8 ovarian = test system: OVCAR-8 ovarian
OVCAR-5 ovarian = test system: OVCAR-5 ovarian
OVCAR-4 ovarian = test system: OVCAR-4 ovarian
SK-OV-3 ovarian = test system: SK-OV-3 ovarian
IGROV1 ovarian = test system: IGROV1 ovarian
OVCAR-3 ovarian = test system: OVCAR-3 ovarian
HS 578T breast = test system: HS 578T breast
NCI/ADR-RES ovarian = test system: NCI/ADR-RES ovarian
TK-10 renal = test system: TK-10 renal

Measured: growth

COc1cccc(-c2nc3sccn3c2-c2ccnc(NCCCNS(=O)(=O)c3ccc(C(F)(F)F)cc3)c2)c1
inactive: SK-MEL-2 melanoma 65.7% | EKVX NSCLC 46% | SN12C renal 47.9% | UO-31 renal 29.7% | ACHN renal 56% | CAKI-1 renal 40.3% | A498 renal 43% | CCRF-CEM leukemia 40.4% | MOLT-4 leukemia 26.4% | SR leukemia 51.2% | RPMI-8226 leukemia 33% | OVCAR-8 ovarian 45.1% | OVCAR-5 ovarian 95.7% | OVCAR-4 ovarian 38.3% | SK-OV-3 ovarian 72.6% | IGROV1 ovarian 60.5% | OVCAR-3 ovarian 61.7% | HS 578T breast 63.1% | NCI/ADR-RES ovarian 35.5%

COc1ccc(/C=C2/C(=O)NC(SCC(=O)N3CCN(c4cc5c(cc4F)c(=O)c(C(=O)O)cn5C4CC4)CC3)=NC2N)cc1OC (stereo unspecified)
inactive: SK-MEL-2 melanoma 111% | EKVX NSCLC 87.6% | SN12C renal 104% | UO-31 renal 86.9% | ACHN renal 104% | CAKI-1 renal 94.5% | A498 renal 107% | CCRF-CEM leukemia 99.4% | MOLT-4 leukemia 109% | SR leukemia 108% | OVCAR-8 ovarian 106% | OVCAR-5 ovarian 104% | OVCAR-4 ovarian 107% | SK-OV-3 ovarian 121% | IGROV1 ovarian 107% | OVCAR-3 ovarian 107% | HS 578T breast 105% | NCI/ADR-RES ovarian 104%

COc1cc(C2CC(c3ccc4c(c3)OCO4)=NN2C=O)cc(OC)c1OC (stereo unspecified)
active: CAKI-1 renal 6.42% | OVCAR-3 ovarian -29% | HS 578T breast 8.51%
inactive: SK-MEL-2 melanoma 31.3% | EKVX NSCLC 37.9% | SN12C renal 46.3% | TK-10 renal 53.2% | A498 renal 31.2% | CCRF-CEM leukemia 24.5% | MOLT-4 leukemia 45% | SR leukemia 33.5% | RPMI-8226 leukemia 52.8% | OVCAR-8 ovarian 53.9% | OVCAR-4 ovarian 57.7% | SK-OV-3 ovarian 24.7% | NCI/ADR-RES ovarian 15.5%

Cc1ccc(-c2nc(C(Cl)Cl)n3nc(-c4ccccc4)cc3n2)cc1
inactive: SK-MEL-2 melanoma 55.9% | EKVX NSCLC 35.3% | SN12C renal 70.4% | UO-31 renal 46.9% | A498 renal 77.8% | MOLT-4 leukemia 103% | SR leukemia 87.6% | OVCAR-8 ovarian 35.3% | OVCAR-5 ovarian 120% | OVCAR-4 ovarian 48% | IGROV1 ovarian 56.4% | HS 578T breast 31.5% | NCI/ADR-RES ovarian 18.8%
active: ACHN renal 3.72% | CAKI-1 renal 4.32% | RPMI-8226 leukemia 2.55% | OVCAR-3 ovarian -83.7%

NC(=N\N=C/c1ccc(O)cc1)/C(N)=N\N=C/c1ccc(O)cc1
active: MOLT-4 leukemia -8.61%
inactive: SK-MEL-2 melanoma 59% | EKVX NSCLC 65.5% | SN12C renal 74.2% | UO-31 renal 28.5% | CAKI-1 renal 41.5% | A498 renal 84.5% | CCRF-CEM leukemia 10.8% | SR leukemia 33.7% | RPMI-8226 leukemia 65.3% | OVCAR-8 ovarian 73.9% | OVCAR-4 ovarian 74.4% | SK-OV-3 ovarian 82.6% | IGROV1 ovarian 79.4% | OVCAR-3 ovarian 92% | HS 578T breast 99% | NCI/ADR-RES ovarian 58.5%

Cc1c(C(=N)C(C#N)C#N)c(=N)oc2c1ccc1ccccc12
active: IGROV1 ovarian -2.09%
inactive: SK-MEL-2 melanoma 26.6% | EKVX NSCLC 26.9% | SN12C renal 88.7% | UO-31 renal 85.5% | ACHN renal 86.4% | A498 renal 85.2% | CCRF-CEM leukemia 66.1% | MOLT-4 leukemia 64.3% | SR leukemia 26.1% | RPMI-8226 leukemia 44.7% | OVCAR-8 ovarian 80.8% | OVCAR-5 ovarian 104% | OVCAR-4 ovarian 95.3% | SK-OV-3 ovarian 104% | OVCAR-3 ovarian 95.5% | HS 578T breast 69.8% | NCI/ADR-RES ovarian 83.8%

CCN(CC)c1ccc(CNc2ccnc3ccccc23)cc1
active: SR leukemia 9.72%
inactive: SK-MEL-2 melanoma 79.3% | EKVX NSCLC 45.3% | SN12C renal 64% | UO-31 renal 31.6% | ACHN renal 75.8% | CAKI-1 renal 61.9% | A498 renal 48.2% | CCRF-CEM leukemia 53.3% | MOLT-4 leukemia 51.7% | RPMI-8226 leukemia 25.2% | OVCAR-8 ovarian 47.4% | OVCAR-5 ovarian 81.7% | OVCAR-4 ovarian 17.1% | SK-OV-3 ovarian 61.4% | IGROV1 ovarian 78.2% | OVCAR-3 ovarian 52.5% | HS 578T breast 90.1% | NCI/ADR-RES ovarian 40%

CCOc1cc2c(Cl)ncnc2c(OCC)c1OCC
active: UO-31 renal -17.7% | IGROV1 ovarian -65.2% | OVCAR-3 ovarian 3.36%
inactive: SK-MEL-2 melanoma 52.2% | EKVX NSCLC 88.4% | SN12C renal 94% | ACHN renal 60.1% | A498 renal 91.1% | CCRF-CEM leukemia 11.2% | MOLT-4 leukemia 21.7% | RPMI-8226 leukemia 15.5% | OVCAR-8 ovarian 99.6% | OVCAR-5 ovarian 96.7% | OVCAR-4 ovarian 94.9% | SK-OV-3 ovarian 108% | HS 578T breast 94.7% | NCI/ADR-RES ovarian 92.5%

O=C1CCCCC1(c1ccccc1)c1ccccc1
inactive: SK-MEL-2 melanoma 100% | EKVX NSCLC 91.2% | SN12C renal 104% | UO-31 renal 98.8% | ACHN renal 101% | CAKI-1 renal 82.4% | CCRF-CEM leukemia 101% | MOLT-4 leukemia 105% | SR leukemia 106% | RPMI-8226 leukemia 111% | OVCAR-8 ovarian 110% | OVCAR-5 ovarian 97.4% | OVCAR-4 ovarian 71.8% | SK-OV-3 ovarian 101% | IGROV1 ovarian 101% | OVCAR-3 ovarian 106% | HS 578T breast 99.7% | NCI/ADR-RES ovarian 96.1%

O=C(CSc1nc2ccccc2[nH]1)Nc1ccc(-c2nc3ccccc3s2)c(Cl)c1
inactive: SK-MEL-2 melanoma 51.2% | EKVX NSCLC 27.1% | SN12C renal 35.1% | TK-10 renal 30.1% | CAKI-1 renal 26.9% | A498 renal 71.8% | MOLT-4 leukemia 81.3% | RPMI-8226 leukemia 28.9% | OVCAR-5 ovarian 20.4% | SK-OV-3 ovarian 12.4% | HS 578T breast 65.2%
active: UO-31 renal 8.16% | OVCAR-8 ovarian -9.6% | OVCAR-4 ovarian -39.8% | IGROV1 ovarian -52.3% | OVCAR-3 ovarian -17.2% | NCI/ADR-RES ovarian 9.5%

COc1c2occc2c(OC)c2c(=O)c(-c3cc(-c4ccc(F)cc4)c(C#N)c(N)n3)c(C)oc12
inactive: SK-MEL-2 melanoma 59.9% | EKVX NSCLC 32% | SN12C renal 39.5% | UO-31 renal 25.3% | ACHN renal 41.8% | CAKI-1 renal 50.5% | A498 renal 25.7% | CCRF-CEM leukemia 16% | SR leukemia 15.5% | RPMI-8226 leukemia 27.3% | OVCAR-8 ovarian 49.1% | OVCAR-5 ovarian 91.9% | OVCAR-4 ovarian 19.4% | SK-OV-3 ovarian 56.5% | IGROV1 ovarian 21.3% | OVCAR-3 ovarian 15.2% | HS 578T breast 43.7% | NCI/ADR-RES ovarian 68.2%
active: MOLT-4 leukemia 5.86%

CCOC(=O)c1ccc(NC(=O)N2CC(C)OC(C)C2)cc1 (stereo unspecified)
active: UO-31 renal 4.84%
inactive: SK-MEL-2 melanoma 113% | EKVX NSCLC 108% | SN12C renal 97.4% | ACHN renal 96.7% | A498 renal 80.6% | CCRF-CEM leukemia 102% | MOLT-4 leukemia 99.9% | SR leukemia 98.7% | RPMI-8226 leukemia 63.1% | OVCAR-8 ovarian 101% | OVCAR-5 ovarian 94% | OVCAR-4 ovarian 96.8% | SK-OV-3 ovarian 99.5% | IGROV1 ovarian 73.6% | OVCAR-3 ovarian 109% | HS 578T breast 101% | NCI/ADR-RES ovarian 100%

COc1ccc(C(=O)NC(=O)Nc2cc3c(cc2F)/C(=C/c2[nH]c(C)c(CCC(=O)O)c2C)C(=O)N3)c(F)c1
active: CCRF-CEM leukemia 7.61% | RPMI-8226 leukemia -2.09% | OVCAR-8 ovarian 6.72%
inactive: SK-MEL-2 melanoma 22.1% | EKVX NSCLC 65.3% | SN12C renal 27.6% | UO-31 renal 58.6% | ACHN renal 65.5% | A498 renal 12.3% | MOLT-4 leukemia 33.9% | SR leukemia 26.5% | OVCAR-5 ovarian 63.1% | OVCAR-4 ovarian 80.3% | SK-OV-3 ovarian 60.5% | IGROV1 ovarian 37.4% | OVCAR-3 ovarian 36.8% | HS 578T breast 16.3% | NCI/ADR-RES ovarian 83.9%

COc1cccc(-c2nc3sccn3c2-c2ccnc(NCCCNS(=O)(=O)c3ccc(F)cc3)c2)c1
active: UO-31 renal 6.81% | RPMI-8226 leukemia -25.1%
inactive: SK-MEL-2 melanoma 21.2% | EKVX NSCLC 36.5% | SN12C renal 29.9% | ACHN renal 22.6% | A498 renal 48.7% | CCRF-CEM leukemia 10.6% | MOLT-4 leukemia 10.9% | SR leukemia 45.2% | OVCAR-8 ovarian 16% | OVCAR-5 ovarian 83.6% | OVCAR-4 ovarian 30.2% | SK-OV-3 ovarian 74.8% | IGROV1 ovarian 29.7% | OVCAR-3 ovarian 35.8% | HS 578T breast 63.7% | NCI/ADR-RES ovarian 10.2%

Cc1ccc(S(=O)(=O)NCCNc2nccc(-c3c(-c4cccc(N)c4)nc4sccn34)n2)cc1
inactive: SK-MEL-2 melanoma 109% | EKVX NSCLC 83.5% | SN12C renal 81% | UO-31 renal 70.9% | ACHN renal 86.4% | CAKI-1 renal 81.8% | A498 renal 92.4% | CCRF-CEM leukemia 95.8% | MOLT-4 leukemia 88% | SR leukemia 95.9% | RPMI-8226 leukemia 74.7% | OVCAR-8 ovarian 91.4% | OVCAR-5 ovarian 123% | OVCAR-4 ovarian 58.8% | SK-OV-3 ovarian 103% | IGROV1 ovarian 86.6% | OVCAR-3 ovarian 87.4% | HS 578T breast 99.5% | NCI/ADR-RES ovarian 90.8%

Cc1ccc2[nH]c(=O)c3c(c2c1)Oc1ncn2nc(-c4ccco4)nc2c1C3c1ccc(Cl)cc1 (stereo unspecified)
inactive: SK-MEL-2 melanoma 95.6% | EKVX NSCLC 90.9% | SN12C renal 96.2% | UO-31 renal 84.9% | ACHN renal 94.6% | CAKI-1 renal 91.9% | A498 renal 96.8% | CCRF-CEM leukemia 97.4% | SR leukemia 106% | RPMI-8226 leukemia 101% | OVCAR-8 ovarian 93.4% | OVCAR-5 ovarian 98.2% | OVCAR-4 ovarian 87.9% | IGROV1 ovarian 98% | OVCAR-3 ovarian 111% | HS 578T breast 93% | NCI/ADR-RES ovarian 94.9%
active: SK-OV-3 ovarian -90.5%
